{"source": "PubChem BioAssay (EPA / NIEHS)", "note": "Active and inactive are the calls of the source. The calls were made as follows: active = hit-call score of the fitted dose curve at least 0.9, where 1 is the maximum; inactive = score below 0.9."}
{"read-out": "Basic fibroblast growth factor (bFGF), FGF2 (gene 2247)", "assay": "BSK_MyoF_bFGF: BioMAP Diversity Plus: MyoF Assay for Basic fibroblast growth factor (bFGF) Biomarker Activity (AID 2284246)", "details": "primary human lung fibroblasts", "method_in_brief": "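Fibroblasts from human lung, 24 h dosing. bFGF by ELISA; gain of signal over DMSO.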"}
{"smiles": "Oc1c(Br)cc(Br)cc1Br", "outcome": "inactive"}
{"smiles": "Cc1cc(C(C)(C)c2ccc(O)c(C)c2)ccc1O", "outcome": "inactive"}
{"smiles": "O=c1oc2ccccc2c(O)c1C(CC(O)c1ccc(-c2ccc(Br)cc2)cc1)c1ccccc1", "note": "(stereo unspecified)", "AC50": "11.5 µM (active)"}
{"smiles": "C[C@]12CC[C@@H](O)C[C@@H]1CC[C@@H]1[C@@H]2CC[C@]2(C)C(=O)CC[C@@H]12", "outcome": "inactive"}
{"smiles": "CCC(C)(C#N)N=NC(C)(C#N)CC", "note": "(stereo unspecified)", "outcome": "inactive"}
{"smiles": "CC(C)=CC1C(C(=O)OCc2cccc(Oc3ccccc3)c2)C1(C)C", "note": "(stereo unspecified)", "outcome": "inactive"}
{"smiles": "CC1(C)[C@H](C(=O)O[C@H](C#N)c2cccc(Oc3ccccc3)c2)[C@@H]1/C=C(\\Cl)C(F)(F)F", "outcome": "inactive"}
{"smiles": "Cc1cc(Cl)ccc1N", "outcome": "inactive"}
{"smiles": "OC(Cc1ccccc1Cl)(Cn1[nH]cnc1=S)C1(Cl)CC1", "note": "(stereo unspecified)", "outcome": "inactive"}
{"smiles": "C#CCOC(=O)/C=C(C)/C=C/CC(C)CCCC(C)C", "note": "(stereo unspecified)", "outcome": "inactive"}
{"smiles": "O=S(=O)(c1ccc(Cl)cc1)c1cc(Cl)c(Cl)cc1Cl", "outcome": "inactive"}
{"smiles": "CC(C=O)Cc1ccc2c(c1)OCO2", "note": "(stereo unspecified)", "outcome": "inactive"}
{"smiles": "Cc1ccccc1OP(=O)(Oc1ccccc1C)Oc1ccccc1C", "AC50": "33.3 µM (active)"}
{"smiles": "CCOC(=O)CCN(SN(C)C(=O)Oc1cccc2c1OC(C)(C)C2)C(C)C", "outcome": "inactive"}
{"smiles": "Oc1cccc(-c2ccccc2)c1", "outcome": "inactive"}
{"smiles": "[Cl][Sn]([c]1ccccc1)([c]1ccccc1)[c]1ccccc1", "AC50": "0.324 µM (active)"}
{"smiles": "OC(Cc1ccccc1Cl)(Cn1cncn1)C1(Cl)CC1", "note": "(stereo unspecified)", "outcome": "inactive"}
{"smiles": "CCN(CC)C(=O)C(Cl)=C(C)OP(=O)(OC)OC", "outcome": "inactive"}
{"smiles": "CC(C)(C)c1cc([N+](=O)[O-])cc(C(C)(C)C)c1O", "outcome": "inactive"}
{"smiles": "CCCCN(CCCC)C(=S)[S-].CCCCN(CCCC)C(=S)[S-].[Ni+2]", "outcome": "inactive"}
{"smiles": "NC(=O)CCl", "outcome": "inactive"}
{"smiles": "Nc1c(Oc2ccccc2)cc(O)c2c1C(=O)c1ccccc1C2=O", "outcome": "inactive"}
{"smiles": "c1ccc2sc(SNC3CCCCC3)nc2c1", "outcome": "inactive"}
{"read-out": "Collagen IV, COL4A1 (gene 1282)", "assay": "BSK_MyoF_CollagenIV: BioMAP Diversity Plus: MyoF Assay for Collagen IV Biomarker Activity (AID 2284247)", "details": "primary human lung fibroblasts", "method_in_brief": "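Lung fibroblasts (human primary) treated with chemicals were assayed after 24 h for Collagen IV using an ELISA, with DMSO serving as negative control and baseline for a positive-direction fit.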"}
{"smiles": "Oc1c(Br)cc(Br)cc1Br", "AC50": "20 µM (active)"}
{"smiles": "Cc1cc(C(C)(C)c2ccc(O)c(C)c2)ccc1O", "outcome": "inactive"}
{"smiles": "O=c1oc2ccccc2c(O)c1C(CC(O)c1ccc(-c2ccc(Br)cc2)cc1)c1ccccc1", "note": "(stereo unspecified)", "AC50": "5.33 µM (active)"}
{"smiles": "C[C@]12CC[C@@H](O)C[C@@H]1CC[C@@H]1[C@@H]2CC[C@]2(C)C(=O)CC[C@@H]12", "outcome": "inactive"}
{"smiles": "CCC(C)(C#N)N=NC(C)(C#N)CC", "note": "(stereo unspecified)", "outcome": "inactive"}
{"smiles": "CC(C)=CC1C(C(=O)OCc2cccc(Oc3ccccc3)c2)C1(C)C", "note": "(stereo unspecified)", "outcome": "inactive"}
{"smiles": "CC1(C)[C@H](C(=O)O[C@H](C#N)c2cccc(Oc3ccccc3)c2)[C@@H]1/C=C(\\Cl)C(F)(F)F", "outcome": "inactive"}
{"smiles": "Cc1cc(Cl)ccc1N", "outcome": "inactive"}
{"smiles": "OC(Cc1ccccc1Cl)(Cn1[nH]cnc1=S)C1(Cl)CC1", "note": "(stereo unspecified)", "outcome": "inactive"}
{"smiles": "C#CCOC(=O)/C=C(C)/C=C/CC(C)CCCC(C)C", "note": "(stereo unspecified)", "outcome": "inactive"}
{"smiles": "O=S(=O)(c1ccc(Cl)cc1)c1cc(Cl)c(Cl)cc1Cl", "outcome": "inactive"}
{"smiles": "CC(C=O)Cc1ccc2c(c1)OCO2", "note": "(stereo unspecified)", "outcome": "inactive"}
{"smiles": "Cc1ccccc1OP(=O)(Oc1ccccc1C)Oc1ccccc1C", "AC50": "20 µM (active)"}
{"smiles": "CCOC(=O)CCN(SN(C)C(=O)Oc1cccc2c1OC(C)(C)C2)C(C)C", "outcome": "inactive"}
{"smiles": "Oc1cccc(-c2ccccc2)c1", "outcome": "inactive"}
{"smiles": "[Cl][Sn]([c]1ccccc1)([c]1ccccc1)[c]1ccccc1", "AC50": "0.286 µM (active)"}
{"smiles": "OC(Cc1ccccc1Cl)(Cn1cncn1)C1(Cl)CC1", "note": "(stereo unspecified)", "outcome": "inactive"}
{"smiles": "CCN(CC)C(=O)C(Cl)=C(C)OP(=O)(OC)OC", "outcome": "inactive"}
{"smiles": "CC(C)(C)c1cc([N+](=O)[O-])cc(C(C)(C)C)c1O", "AC50": "0.396 µM (active)"}
{"smiles": "CCCCN(CCCC)C(=S)[S-].CCCCN(CCCC)C(=S)[S-].[Ni+2]", "outcome": "inactive"}
{"smiles": "NC(=O)CCl", "outcome": "inactive"}
{"smiles": "Nc1c(Oc2ccccc2)cc(O)c2c1C(=O)c1ccccc1C2=O", "AC50": "2.54 µM (active)"}
{"smiles": "c1ccc2sc(SNC3CCCCC3)nc2c1", "outcome": "inactive"}
